Compound activity (PubChem)
Most compounds without a hit are left out; they make up all but 7.5% or so of the library.
SMN2 splice enh – qHTS Assay for Enhancers of SMN2 Splice Variant Expression; HEK293 SMN2-luciferase splicing reporter, luminescence, 30-36 h; Potency, µM (titrated, usually from 46.1 µM), for the others: at the top dose activity change, positive = activation, most hits filed as activators; 210,000 compounds, 2.8% hits; AID 1458, 2008; note: % of control where 0% means no effect; nearly all actives have a fitted effect of over 55% in size
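HEK293 cells carry an SMN2 minigene-luciferase reporter in which exon 7 inclusion puts luciferase in frame. Cells were seeded at 2000 cells/well, attached for 10-12 hours, then exposed to compounds for 30-36 hours at 37C before ONE-Glo luminescence.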
Rab9 promoter act – qHTS Assay for Rab9 Promoter Activators | Huh7 Rab9 promoter-luciferase reporter, luminescence, 24 h | Potency, µM (top dose mostly 9.22 µM), inactives show at the highest dose activation, negative = inhibition, hits mostly activators | 320,000 compounds, 2.8% hits | AID 485297, 2010; note: % of control where 0% means no effect; nearly all actives have a fitted effect of over 60% in size
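Cells were plated at 1500 per well in reduced-serum medium with 10% FBS and left 2 h. Compound in DMSO was then added for 24 h at 37 °C. Reporter signal was read by luminescence after 10 min with luciferase detection reagent.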
NPC1 promoter act – qHTS Assay for NPC1 Promoter Activators; AID 485313, 2010; Huh7 NPC1 promoter luciferase reporter, 24 h; 320,000 compounds, 2.4% hits; Potency, µM (highest dose often 9.22 µM), for the others: at the highest dose activation, actives largely listed as activators; note: % of control where 0% means no effect; nearly all actives have a fitted effect of over 60% in size
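Luminescence from an NPC1 promoter-driven luciferase reporter in stably transfected Huh7 cells was measured after 24 h compound treatment at 37 °C, followed by 10 min ambient incubation with luciferase detection reagent.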
ELG1 genotoxic – qHTS screen for small molecules that induce genotoxicity in human embryonic kidney (HEK293T) cells expressing luciferase-tagged ELG1. HEK293T ELG1-luciferase reporter, luminescence, 16 h. Potency, µM (series often up to 46 µM), for inactives: at the top dose activity change, positive = activation, actives largely listed as activators. 330,000 compounds, 1.3% hits. AID 504466, 2011; note: % of control where 0% means no effect; nearly all actives have a fitted effect of over 60% in size
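DMSO vehicle served as control against compound-treated ELG1-luciferase HEK293T cells; exposure lasted 16 hr at 37 °C and 5% CO2, followed by ONE-Glo luminescence detection after 30 min.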
Luc counter – Counterscreen for Luciferase (Kinase-Glo TM) Inhibition. AID 1379, 2008. Kinase-Glo luciferase, ATP luminescence, 8 min. 200,000 compounds, 0.28% hits. Potency, µM (doses to about 38.3 µM), for inactives: at the highest dose activity change, negative = inhibition, usual class: inhibitors; note: % is set by controls: 0 for no effect and ±100 for the full control effect; nearly all actives have a fitted effect of over 60% in size
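Compounds were added to a substrate mix at pH 7.2 (50 mM imidazole, 10 uM ATP, within the enzyme's linear range), followed by Kinase-Glo detection reagent; luminescence was measured after 8 minutes at ambient temperature.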
FLuc counter – qHTS profiling assay for firefly luciferase inhibitor/activator using purifed enzyme and Km concentrations of substrates (counterscreen for miR-21 project); purified FLuc, Km substrates, luminescence inhibition; Potency, µM (highest dose often 57.5 µM), for the others: at the highest dose activity change, negative = inhibition, most hits filed as inhibitors; 360,000 compounds, 6.9% hits; AID 588342, 2011;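 note: plate controls were vehicle for no effect and reference inhibitor for full effect; nearly all actives have a fitted effect of over 55% in size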
Target sequence (P08659 whole entry, looked up): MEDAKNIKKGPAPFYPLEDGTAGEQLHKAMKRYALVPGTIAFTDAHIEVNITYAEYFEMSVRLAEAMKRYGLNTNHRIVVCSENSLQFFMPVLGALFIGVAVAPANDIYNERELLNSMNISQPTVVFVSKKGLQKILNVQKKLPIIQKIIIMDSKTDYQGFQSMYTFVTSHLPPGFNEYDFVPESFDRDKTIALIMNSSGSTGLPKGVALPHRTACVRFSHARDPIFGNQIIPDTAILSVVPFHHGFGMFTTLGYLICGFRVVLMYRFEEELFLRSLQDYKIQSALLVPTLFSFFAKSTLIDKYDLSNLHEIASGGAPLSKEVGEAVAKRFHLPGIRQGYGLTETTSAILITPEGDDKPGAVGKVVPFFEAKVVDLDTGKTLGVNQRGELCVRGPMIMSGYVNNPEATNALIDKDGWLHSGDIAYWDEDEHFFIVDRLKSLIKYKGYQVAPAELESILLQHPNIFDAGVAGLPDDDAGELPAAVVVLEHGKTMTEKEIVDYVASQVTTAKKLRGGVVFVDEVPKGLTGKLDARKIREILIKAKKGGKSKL
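Purified P. pyralis luciferase, 10 nM final, with Km-level 10 uM D-luciferin and 10 uM ATP in 50 mM Tris acetate pH 7.5, 10 mM Mg acetate, 0.01% Tween-20, 0.05% BSA; 6-point qHTS titration about 60 µM downward; luminescence read.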
Starred values were filed as active, the others as inactive; [ ] = remark or other dose. Calls come from the whole dose curve; as a rule, active = well fitted curve in the direction sought with a large enough effect; inconclusive = small, poorly fitted or top-dose-only effect, or another doubt; inactive = no such curve, though single readings can be large; an effect the other way counts as inactive or inconclusive. Potency is the fitted concentration of half-maximal effect.

What do the screens show for `COc1ccc(Nc2cc(C(=O)NCCCOC(C)C)c3ccccc3n2)c(OC)c1`?
Rab9 promoter act: -3%; NPC1 promoter act: 1%; ELG1 genotoxic: -8%; FLuc counter: inconclusive

What do the screens show for `O=C(Nc1nc2c(s1)CN(Cc1ccccc1)CC2)C1CCC1`?
SMN2 splice enh: inconclusive; Rab9 promoter act: 4.5µM*; NPC1 promoter act: inconclusive; ELG1 genotoxic: inconclusive; Luc counter: 1%; FLuc counter: 24µM*

How did Cc1ccc(NC(=O)Nc2ccc3c(c2)N(C)C(=O)CS3)nc1 do in these assays?
SMN2 splice enh: inconclusive; Rab9 promoter act: 4%; NPC1 promoter act: 0%; ELG1 genotoxic: 9%; Luc counter: 1%; FLuc counter: -3%

Results for O=c1oc(/C=C/c2ccccc2)nc2sc3c(c12)CCC3 ?
SMN2 splice enh: 11µM*; Rab9 promoter act: inconclusive; NPC1 promoter act: 21%; ELG1 genotoxic: 14µM*; Luc counter: -23%; FLuc counter: 0.95µM*

Results for CN(Cc1cccs1)C(=O)C1CCN(S(=O)(=O)c2ccccc2)CC1 ?
Rab9 promoter act: -3%; NPC1 promoter act: 0%; ELG1 genotoxic: 0%; FLuc counter: -2%

How did Nc1[nH]c(N=NC(=O)c2ccc(Cl)cc2)c2ccccc12 do in these assays?
SMN2 splice enh: inconclusive; Rab9 promoter act: 20%; NPC1 promoter act: 18%; ELG1 genotoxic: 2%; Luc counter: -3%; FLuc counter: inconclusive

Results for COc1ccc2cc(C#N)c(N3CCOCC3)nc2c1 ?
Rab9 promoter act: -4%; NPC1 promoter act: -4%; ELG1 genotoxic: -7%; FLuc counter: -8%

How did O=C(CCSc1ccccc1)Nc1nc2c(s1)CCCC2 do in these assays?
SMN2 splice enh: 8%; Rab9 promoter act: 28%; NPC1 promoter act: 30%; ELG1 genotoxic: 23µM*; Luc counter: -5%; FLuc counter: 19µM*

Results for CCOC(=O)C1CCN(C(=O)c2ccc(NC(=O)c3nsc4ccccc34)cc2)CC1 ?
FLuc counter: 15µM*

What do the screens show for `COc1cccc(NC(=O)Nc2cccn(Cc3ccc(C)cc3)c2=O)c1`?
Rab9 promoter act: -32%; NPC1 promoter act: -8%; ELG1 genotoxic: -7%; Luc counter: 0%; FLuc counter: inconclusive

How did CC(=Nc1ccc(Br)cc1)c1sc2ccccc2c1O do in these assays?
Rab9 promoter act: 3.2µM*; NPC1 promoter act: 3.2µM*; ELG1 genotoxic: 3.7µM*; FLuc counter: 1.3µM*

Results for O=C(CSc1n[nH]c(=O)n1C1CC1)NCc1ccccc1 ?
Rab9 promoter act: 0%; NPC1 promoter act: 0%; ELG1 genotoxic: 0%; FLuc counter: -3%

What do the screens show for `Cc1ccc(-n2c(=O)c3c(cnn3C)n(CC(=O)Nc3ccc(C)cc3C)c2=O)cc1`?
SMN2 splice enh: 2%; FLuc counter: -1%

What do the screens show for `O=C(COc1ccc(Cl)cc1Cl)Nc1cccnc1`?
SMN2 splice enh: -9%; Rab9 promoter act: -5%; NPC1 promoter act: 18%; ELG1 genotoxic: inconclusive; Luc counter: -3%; FLuc counter: 6.7µM*

What do the screens show for `Cc1cccc(OCC(=O)N(Cc2ccccc2)c2c(N)n(Cc3ccccc3)c(=O)[nH]c2=O)c1`?
Rab9 promoter act: 0%; NPC1 promoter act: 1%; ELG1 genotoxic: 0%; FLuc counter: -1%

How did COc1ccc(OCC(=O)OCC(=O)N2C(C)CCCC2C)cc1 (configuration not stated) do in these assays?
Rab9 promoter act: -4%; NPC1 promoter act: 0%; ELG1 genotoxic: -1%; FLuc counter: 0%

What do the screens show for `CCOC(=O)c1cc(C)sc1NC(=O)CSC1=NCCS1`?
Rab9 promoter act: 0%; NPC1 promoter act: 0%; ELG1 genotoxic: -5%; FLuc counter: 1%

How did COc1cccc(C(=O)NCC(c2ccco2)N2CCOCC2)c1 (configuration not stated) do in these assays?
Rab9 promoter act: -2%; NPC1 promoter act: 2%; ELG1 genotoxic: 3%; FLuc counter: -2%

Results for O=C(NC(=S)Nc1ccc(Br)cn1)c1cncc(Br)c1 ?
SMN2 splice enh: 12%; Rab9 promoter act: -3%; NPC1 promoter act: 6%; ELG1 genotoxic: 2%; Luc counter: 6%; FLuc counter: -5%

How did O=C(Nc1ccc2c(c1)CCC2)c1ccccc1F do in these assays?
SMN2 splice enh: 4.5µM*; Rab9 promoter act: 0.71µM*; NPC1 promoter act: 0.89µM*; ELG1 genotoxic: inconclusive; Luc counter: -17%; FLuc counter: 3µM*

Results for O=C(NCc1ccc2c(c1)OCO2)Nc1ccc(Cl)cc1 ?
Rab9 promoter act: 25%; NPC1 promoter act: 26%; ELG1 genotoxic: inconclusive; FLuc counter: 4%

Results for O=C(Nc1ccc(F)c(Cl)c1)c1ccccc1 ?
Rab9 promoter act: 1.8µM*; NPC1 promoter act: 3.2µM*; ELG1 genotoxic: 12µM*; FLuc counter: 11µM*

What do the screens show for `COc1ccc(CCNC(=O)C(=O)NCC2CCCN2S(=O)(=O)c2ccccc2)cc1OC` (configuration not stated)?
Rab9 promoter act: -1%; NPC1 promoter act: 0%; ELG1 genotoxic: -22%; FLuc counter: 0%

Results for O=C(c1ccc2c3n(nc2c1)-c1ccccc1CO3)N1CCCCC1 ?
Rab9 promoter act: 0.89µM*; NPC1 promoter act: 0.79µM*; ELG1 genotoxic: inconclusive; FLuc counter: 3.4µM*

Results for CCOc1ccc(NC(=O)CN(C)C(=O)CCCc2nc3ccccc3c(=O)[nH]2)cc1OCC ?
Rab9 promoter act: 0%; NPC1 promoter act: -1%; ELG1 genotoxic: 15%; FLuc counter: -1%

Results for CCC(=O)Nc1ccc2c(c1)C(=O)c1ccccc1C2=O ?
SMN2 splice enh: 11µM*; Rab9 promoter act: 1.3µM*; NPC1 promoter act: 1.6µM*; ELG1 genotoxic: inconclusive; Luc counter: -2%; FLuc counter: 3.8µM*

Results for COc1ccc(C)cc1NC(=O)Nc1cccc(OCc2cc(=O)n3ccc(C)cc3n2)c1 ?
FLuc counter: 2.7µM*

What do the screens show for `CCCCN1C(=O)c2ccc(C(=O)Nc3cccc(C)c3C)cc2C1=O`?
SMN2 splice enh: -6%; Rab9 promoter act: -4%; NPC1 promoter act: 1%; ELG1 genotoxic: 11%; Luc counter: 4%; FLuc counter: 0%

Results for CCN(C(=O)Cn1ncc2c(=O)oc3ccccc3c21)c1ccccc1F ?
SMN2 splice enh: 7%; FLuc counter: -8%

What do the screens show for `CCOc1ccc(S(=O)(=O)N(CC)CC(=O)NCc2ccncc2)cc1`?
Rab9 promoter act: 6%; NPC1 promoter act: -2%; ELG1 genotoxic: -10%; FLuc counter: -1%
